In PubChem BioAssay:
Measured potencies and affinities stand elsewhere. Results filed as inconclusive are left out. Calls of active or inactive are those of the source.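 The calls were made as follows, unless noted: active = a dose-response fit showing signal loss, with half-maximal concentration no higher than twice the top tested dose; inconclusive = flat fit between 30% and 70% signal loss, or poor fit; inactive = the rest.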

Assay: Cryptococcus neoformans growth inhibition, dose response, Alamar Blue, cherry-picks (AID 686998;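 active = falling signal with fitted half-maximal potency no higher than twice the top valid tested dose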)
Conditions: 24 h; series mostly up to 35 µM
For `Cc1ccc(NC(=O)N2CCCC2C(=O)Nc2c(C)cc(C)cc2C)cc1` (configuration not stated), the outcome was “inactive”.
For `Cc1ccc(S(=O)(=O)N[C@H]2C=C[C@@H](CC(=O)N3CCC(Cc4ccccc4)CC3)O[C@H]2CO)cc1`, the outcome was “inactive”.
In the case of `C[C@@H]1CN([C@@H](C)CO)C(=O)Cc2cc(NC(=O)c3ccncc3)ccc2O[C@H]1CN(C)Cc1ccncc1`, the outcome is reported as “inactive”.
With `Cc1noc(C)c1S(=O)(=O)Nc1ccc2c(c1)CC(=O)N([C@H](C)CO)C[C@H](C)[C@@H](CN(C)S(=O)(=O)c1cn(C)cn1)O2` the outcome was “inactive”.
With `O=C(NCCN1CCCCC1)[C@@H]1N[C@@H]2c3ccc(-c4ccncc4)c(=O)n3C[C@@H]2[C@H]1CO` the outcome was “inactive”.
With `COC(=O)C1=C(C)N(Cc2ccccc2)C(=S)N[C@H]1c1ccc(Br)cc1` the outcome was “inactive”.
With `S=C(Nc1ccc(Cl)cc1Cl)Nc1ccccc1Oc1ccccc1` the outcome was “inactive”.
With `COCCN1C(=S)N[C@@H](c2ccccc2)C(C(=O)OC)=C1C` the outcome was “inactive”.
For `Cc1cccc(-c2ccc([C@H]3[C@H](CO)N4CCCCN(C(=O)c5ccc6c(c5)OCO6)C[C@@H]34)cc2)c1`, the outcome was “inactive”.
With `CCCC(=O)N1CCC1(C)C(=O)Nc1ccc(C)cc1` (configuration not stated) the outcome was “inactive”.
For `C[C@@H]1CCCCO[C@@H](CN(C)C(=O)Nc2cccc3ccccc23)[C@@H](C)CN([C@H](C)CO)C(=O)c2cc(NS(=O)(=O)c3ccccc3)ccc2O1`, the outcome was “inactive”.
With `CCNC(=O)C[C@H]1CC[C@H](NC(=O)NC2CCCCC2)[C@@H](CO)O1` the outcome was “inactive”.
In the case of `COc1cccc(S(=O)(=O)Nc2ccc3c(c2)[C@H]2C[C@H](CC(=O)N(C)C)O[C@@H](CO)[C@H]2O3)c1`, the outcome is reported as “inactive”.
With `C[C@H]1CN([C@@H](C)CO)C(=O)Cc2cc(NS(C)(=O)=O)ccc2O[C@@H]1CN(C)Cc1ccc(Cl)c(Cl)c1` the outcome was “inactive”.
For `C[C@@H]1CN([C@H](C)CO)S(=O)(=O)c2ccc(C#C[C@@H](C)O)cc2O[C@@H]1CN(C)Cc1ccncc1`, the outcome was “inactive”.
In the case of `C[C@H]1CN([C@@H](C)CO)C(=O)Cc2cc(N(C)C)ccc2O[C@@H]1CN(C)C(=O)Nc1ccc(C(F)(F)F)cc1`, the outcome is reported as “inactive”.
In the case of `CCCC(=O)Nc1ccc2c(c1)C(=O)N(C)C[C@H](OC)[C@@H](C)CN(C(=O)c1cccnc1)[C@@H](C)CO2`, the outcome is reported as “inactive”.
For `CCCC(C)(C)C(=O)N1CCC1(C)C(=O)Nc1ccc(C)cc1` (configuration not stated), the outcome was “inactive”.
For `Cc1noc(C)c1NC(=O)N(C)C[C@H]1OCCCC[C@H](C)Oc2ccc(NC(=O)NC(C)C)cc2C(=O)N([C@@H](C)CO)C[C@@H]1C`, the outcome was “inactive”.
With `COc1ccc(NC(=S)NCc2ccc(Cl)cc2)c(OC)c1` the outcome was “inactive”.
For `CC(C)NC(=O)Nc1ccc2c(c1)C(=O)N([C@@H](C)CO)C[C@@H](C)[C@H](CN(C)C(=O)c1ccncc1)OCCCC[C@H](C)O2`, the outcome was “inactive”.
With `O=C(NCCc1ccccc1)[C@@H]1[C@@H](CO)[C@@H]2Cn3c(cccc3=O)[C@H]1N2C(=O)C1CCC1` the outcome was “inactive”.
With `C[C@@H]1CN([C@@H](C)CO)C(=O)c2cc(NC(=O)C3CC3)ccc2O[C@H]1CN(C)CC1CCCCC1` the outcome was “inactive”.
In the case of `CO[C@@H]1CN(C)C(=O)c2cc(NS(=O)(=O)c3cccc(C)c3)ccc2OC[C@@H](C)NC[C@H]1C`, the outcome is reported as “inactive”.
For `CNC[C@@H]1OCCCC[C@@H](C)Oc2ccc(NC(=O)Nc3ccc4c(c3)OCO4)cc2C(=O)N([C@H](C)CO)C[C@@H]1C`, the outcome was “inactive”.
In the case of `COc1ccccc1CNC(=S)NCc1ccc(Cl)cc1`, the outcome is reported as “inactive”.
In the case of `Cc1noc(C)c1NC(=O)Nc1ccc2c(c1)C(=O)N([C@@H](C)CO)C[C@H](C)[C@H](CN(C)CC1CCCCC1)O2`, the outcome is reported as “inactive”.

Assay: HepG2 cell cytotoxicity, dose response, cytotoxicity control, cherry-picks, set 2 (AID 687002)
Conditions: HepG2 viability, ATP luminescence (CellTiter-Glo), 48 h; series mostly up to 26 µM
For `CC(C)NC(=O)N(C)C[C@H]1OCCCC[C@H](C)Oc2ccc(NC(=O)c3ccccc3)cc2C(=O)N([C@@H](C)CO)C[C@@H]1C`, the outcome was “inactive”.
With `CCCN1C[C@H](C)[C@@H](OC)CN(C)C(=O)c2cc(NC(=O)c3cccc(F)c3)ccc2OC[C@@H]1C` the outcome was “inactive”.
For `O=C(Nc1ccccc1N1CCOCC1)c1cccc([N+](=O)[O-])c1`, the outcome was “inactive”.
In the case of `CCCNC(C)C(=O)Nc1ccccc1C` (configuration not stated), the outcome is reported as “inactive”.
In the case of `COCCNC(=O)C[C@@H]1C[C@H]2c3cc(NC(=O)C4CCOCC4)ccc3O[C@H]2[C@H](CO)O1`, the outcome is reported as “inactive”.
For `O=C(NC1CCCCC1)N[C@H]1C=C[C@@H](CC(=O)N2CCOCC2)O[C@@H]1CO`, the outcome was “inactive”.
For `COCCNC(=O)C[C@H]1C[C@@H]2c3cc(NC(=O)C4CCC4)ccc3O[C@@H]2[C@H](CO)O1`, the outcome was “inactive”.
With `O=C(NCCN1CCCCC1)[C@H]1N[C@H]2c3ccc(-c4ccncc4)c(=O)n3C[C@H]2[C@@H]1CO` the outcome was “inactive”.
With `C[C@H](O)C#Cc1ccc2c(c1)O[C@H](CN(C)Cc1ccncc1)[C@H](C)CN([C@H](C)CO)S2(=O)=O` the outcome was “inactive”.
In the case of `C[C@H]1CN([C@@H](C)CO)C(=O)c2ccccc2-c2ccccc2CO[C@H]1CN(C)S(=O)(=O)c1cccc(C#N)c1`, the outcome is reported as “inactive”.
In the case of `Cc1cccc(C)c1NC(=O)CN(C)C(=O)C1CC1C` (configuration not stated), the outcome is reported as “inactive”.
In the case of `Cc1noc(C)c1S(=O)(=O)Nc1ccc2c(c1)C(=O)N([C@@H](C)CO)C[C@@H](C)[C@@H](CN(C)Cc1ccccc1)OCCCC[C@H](C)O2`, the outcome is reported as “inactive”.
In the case of `CCN(Cc1ccccc1)C(=O)COc1ccccc1`, the outcome is reported as “inactive”.
With `Cc1ccc(NC(=O)N2CCCC2C(=O)Nc2c(C)cc(C)cc2C)cc1` (configuration not stated) the outcome was “inactive”.
For `Cc1ccc(S(=O)(=O)N[C@H]2C=C[C@@H](CC(=O)N3CCC(Cc4ccccc4)CC3)O[C@H]2CO)cc1`, the outcome was “inactive”.
For `C[C@@H]1CN([C@@H](C)CO)C(=O)Cc2cc(NC(=O)c3ccncc3)ccc2O[C@H]1CN(C)Cc1ccncc1`, the outcome was “inactive”.
With `Cc1noc(C)c1S(=O)(=O)Nc1ccc2c(c1)CC(=O)N([C@H](C)CO)C[C@H](C)[C@@H](CN(C)S(=O)(=O)c1cn(C)cn1)O2` the outcome was “inactive”.
In the case of `O=C(NCCN1CCCCC1)[C@@H]1N[C@@H]2c3ccc(-c4ccncc4)c(=O)n3C[C@@H]2[C@H]1CO`, the outcome is reported as “inactive”.
For `COC(=O)C1=C(C)N(Cc2ccccc2)C(=S)N[C@H]1c1ccc(Br)cc1`, the outcome was “inactive”.
With `S=C(Nc1ccc(Cl)cc1Cl)Nc1ccccc1Oc1ccccc1` the outcome was “inactive”.
For `COCCN1C(=S)N[C@@H](c2ccccc2)C(C(=O)OC)=C1C`, the outcome was “inactive”.
With `Cc1cccc(-c2ccc([C@H]3[C@H](CO)N4CCCCN(C(=O)c5ccc6c(c5)OCO6)C[C@@H]34)cc2)c1` the outcome was “inactive”.
With `CCCC(=O)N1CCC1(C)C(=O)Nc1ccc(C)cc1` (configuration not stated) the outcome was “inactive”.
In the case of `C[C@@H]1CCCCO[C@@H](CN(C)C(=O)Nc2cccc3ccccc23)[C@@H](C)CN([C@H](C)CO)C(=O)c2cc(NS(=O)(=O)c3ccccc3)ccc2O1`, the outcome is reported as “inactive”.
In the case of `CCNC(=O)C[C@H]1CC[C@H](NC(=O)NC2CCCCC2)[C@@H](CO)O1`, the outcome is reported as “inactive”.
With `COc1cccc(S(=O)(=O)Nc2ccc3c(c2)[C@H]2C[C@H](CC(=O)N(C)C)O[C@@H](CO)[C@H]2O3)c1` the outcome was “inactive”.
For `C[C@H]1CN([C@@H](C)CO)C(=O)Cc2cc(NS(C)(=O)=O)ccc2O[C@@H]1CN(C)Cc1ccc(Cl)c(Cl)c1`, the outcome was “inactive”.
For `C[C@@H]1CN([C@H](C)CO)S(=O)(=O)c2ccc(C#C[C@@H](C)O)cc2O[C@@H]1CN(C)Cc1ccncc1`, the outcome was “inactive”.
For `C[C@H]1CN([C@@H](C)CO)C(=O)Cc2cc(N(C)C)ccc2O[C@@H]1CN(C)C(=O)Nc1ccc(C(F)(F)F)cc1`, the outcome was “inactive”.
In the case of `CCCC(=O)Nc1ccc2c(c1)C(=O)N(C)C[C@H](OC)[C@@H](C)CN(C(=O)c1cccnc1)[C@@H](C)CO2`, the outcome is reported as “inactive”.
In the case of `CCCC(C)(C)C(=O)N1CCC1(C)C(=O)Nc1ccc(C)cc1` (configuration not stated), the outcome is reported as “inactive”.
For `Cc1noc(C)c1NC(=O)N(C)C[C@H]1OCCCC[C@H](C)Oc2ccc(NC(=O)NC(C)C)cc2C(=O)N([C@@H](C)CO)C[C@@H]1C`, the outcome was “inactive”.
With `COc1ccc(NC(=S)NCc2ccc(Cl)cc2)c(OC)c1` the outcome was “inactive”.
In the case of `CC(C)NC(=O)Nc1ccc2c(c1)C(=O)N([C@@H](C)CO)C[C@@H](C)[C@H](CN(C)C(=O)c1ccncc1)OCCCC[C@H](C)O2`, the outcome is reported as “inactive”.
With `O=C(NCCc1ccccc1)[C@@H]1[C@@H](CO)[C@@H]2Cn3c(cccc3=O)[C@H]1N2C(=O)C1CCC1` the outcome was “inactive”.
With `C[C@@H]1CN([C@@H](C)CO)C(=O)c2cc(NC(=O)C3CC3)ccc2O[C@H]1CN(C)CC1CCCCC1` the outcome was “inactive”.
In the case of `CO[C@@H]1CN(C)C(=O)c2cc(NS(=O)(=O)c3cccc(C)c3)ccc2OC[C@@H](C)NC[C@H]1C`, the outcome is reported as “inactive”.
With `CNC[C@@H]1OCCCC[C@@H](C)Oc2ccc(NC(=O)Nc3ccc4c(c3)OCO4)cc2C(=O)N([C@H](C)CO)C[C@@H]1C` the outcome was “inactive”.
In the case of `COc1ccccc1CNC(=S)NCc1ccc(Cl)cc1`, the outcome is reported as “inactive”.
For `Cc1noc(C)c1NC(=O)Nc1ccc2c(c1)C(=O)N([C@@H](C)CO)C[C@H](C)[C@H](CN(C)CC1CCCCC1)O2`, the outcome was “inactive”.
